Screening results (PubChem BioAssay)
In the library only some 7.9% were active in any assay of this set; here they are far more common.
Marburg entry inh – qHTS for inhibitors of binding or entry into cells for Marburg Virus. Marburg virus pseudotyped entry inhibition, cell reporter. Potency, µM (series often up to 37.8 µM), without a hit: top-dose activity change, negative = inhibition, actives largely listed as inhibitors. hit rate 1.8% among 300,000; calls by dose curve; tested in HEK293 cells; note: potency is the fitted concentration of half-maximal effect
HCV inh – qHTS Assay for Inhibitors of Hepatitis C Virus (HCV); Huh7.5.1 HCVcc-Cre infection, luciferase reporter, 44 h; AID 651820, 2012; Potency, µM (doses to about 41.8 µM), for inactives: top-dose activity change, negative = inhibition, hits mostly inhibitors; hit rate 3.4% among 340,000; active = well fitted inhibition curve with a large enough effect; inconclusive = small, poorly fitted or top-dose-only effect, or another doubt; inactive = no such curve, though single readings can be large or run the other way; note: potency is the fitted concentration of half-maximal effect
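After 44 h co-culture of compound, cells and HCVcc-Cre (~0.5 moi), substrate is added for 15 min at room temperature and luciferase measured over 15 sec. Cells were seeded at 1,000/well and pre-cultured 4 h.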
HCMV inh – qHTS Assay for inhibitors of the human cytomegalovirus (HCMV). HFF cells, HCMV-luciferase reporter, 72 h; stronger effect = lower value. activity change, negative = inhibition, % at 57.5 µM. hit rate 4.5% among 410,000. AID 1259415, 2018; in the data active = activity change below about -60%; inconclusive = no clear call, values can overlap the other calls; inactive = above about -39%
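HFF cells seeded 16 h at 37C, treated with compounds, infected with luciferase-reporter HCMV at MOI 1 PFU/cell; luciferase read at 72 h post infection, normalized to buffer-only and Salinomycin controls.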
FMDV antiviral – High Throughput Screening for Foot and Mouth Disease Virus Antivirals. FMDV antiviral cell-based qHTS. Potency, µM (titrated, usually from 57.9 µM), inactives show at the highest dose activity change, negative = inhibition, hits mostly inhibitors. hit rate 1.2% among 410,000; calls by dose curve; tested in HEK293T cells; note: read-out not given here; potency is the fitted concentration of half-maximal effect; nearly all actives have a fitted effect of over 45% in size
Lassa entry inh – qHTS for Inhibitors of binding or entry into cells for Lassa Virus | Potency, µM (series often up to 37.9 µM), for inactives: at the top dose activity change, negative = inhibition, hits mostly inhibitors | hit rate 1.2% among 300,000 | AID 540256, 2011 | Lassa virus pseudotype entry inhibition, cell reporter; calls by dose curve; tested in HEK293 cells; note: potency is the fitted concentration of half-maximal effect; nearly all actives have a fitted effect of over 50% in size
The depositor's hits bear a star; ? = inconclusive; nt = not tested or not shown; + = active, no number; [ ] = another dose, or the depositor's remark. % is set by controls: 0 for no effect and ±100 for the full control effect.

SMILES	Marburg entry inh	HCV inh	HCMV inh	FMDV antiviral	Lassa entry inh
CC(=O)O[C@H]1C[C@@H]2OC3C=C(C)CCC3(C)[C@@]1(C)[C@@]21CO1 (some centres undefined)	0.447µM*	nt	-98.2*	nt	nt
Cc1ccc(C)n1-c1nnc(N2CCCC(C(=O)NCc3ccc(F)cc3)C2)s1 (centres undefined)	-29.5%[46.1 µM]	nt	-17.4	0.0%	0.4%[46.1 µM]
Cn1c(=NC(=O)c2ccco2)sc2ccccc21	?	?	297.2	-13.0%	nt
Cc1ccccc1C(=O)Nc1ccc(N2CCN(C)CC2)nc1	7.4%[46.1 µM]	-0.5%	-3.7	32.3%	3.6%
CC1=C(C(=O)N2CCCCCC2)CC(CC(=O)NC2CCCC2)C(=O)N1CCC1=CCCCC1 (centres undefined)	nt	nt	-23.8	-13.5%	nt
COc1ccc(NC(=O)c2cc(-c3cccnc3)nc3c(C)c(C)ccc23)c(OC)c1	-20.4%	12.6µM*	22.4	?	4.4%
Cc1ccc(C)c(N2CCN(C(=O)CCc3c(C)nn(-c4ccc(N5CCCC5)nn4)c3C)CC2)c1	nt	nt	-62.6*	?	?
Cc1cc(NC(=O)Nc2cccc([N+](=O)[O-])c2)no1	nt	-15.5%	?	9.0%	nt
Cc1ccc(-n2ncc(C(=O)Nc3ccc4c(c3)OCCO4)c2C2CCN(C(=O)OC(C)(C)C)CC2)cc1C	nt	nt	+	0.0%	?
CC[C@H]1SC2=NC(C)=C(C(=O)OCCOC)[C@@H](c3ccc(C(=O)OC)cc3)N2C1=O	-19.4%	nt	nt	nt	nt
Cc1nn2c(=O)cc(COC(=O)c3ccc(NC(=O)CCc4ccccc4)cc3)nc2s1	nt	nt	56.1	11.2µM*	2.2%[46.1 µM]
CCOC(=O)c1cccc(Nc2ncnc3ccccc23)c1	?	?	3.5	39.8µM*	-22.1%
COc1ccc2nc(NC(=O)c3nc(SCc4cccc(C)c4)ncc3Cl)sc2c1	-24.2%[46.1 µM]	nt	8.0	-8.1%	5.6%[46.1 µM]
CCOC(=O)C(=Cc1ccc(-n2cncn2)cc1)C(=O)OCC	?	-25.3%	-100.1*	28.2µM*	11.2µM*
Cc1c(C)c2cc(Cl)c(O)c(CN3CCC[C@@H](C)C3)c2oc1=O	0.5%	nt	nt	nt	nt
C=CCCCCCCCCCCCC(O)CC(O)COC(C)=O (stereo not drawn) (tested in a mixture with another compound)	nt	nt	nt	-12.3%	nt
COC(=O)C(CC(=O)c1cccc(OC)c1)c1ccc(F)cc1 (centres undefined)	?	?	-36.0	-5.8%	?
CC(=O)Oc1ccc2ccc3ccc(C(C)=O)cc3c2c1	29.8%[46.1 µM]	12.6µM*	2.9	6.0%	19.8%[46.1 µM]
Cc1nn2c(=O)cc(COC(=O)c3ccc(NC(=O)COc4ccccc4F)cc3)nc2s1	nt	nt	3.6	10µM*	1.6%[46.1 µM]
COc1ccc(Cl)cc1C(=O)O/N=C(\N)c1ccccn1	nt	?	143.1	35.3%	nt
COc1ccccc1C(NC(C)=O)c1cc(Cl)c2cccnc2c1O (centres undefined)	3.16µM*	?	-95.9*	20.6%	?
COc1ccc(C(=O)Nc2ccc3[nH]ccc3c2)cc1	?	?	42.3	8.91µM*	1.41µM*
O=C(O)c1ccc(CNC(=O)C23CC4CC(CC(C4)C2)C3)cc1	-5.2%[46.1 µM]	10.1%	-20.4	4.2%	-2.7%
CCCSc1cc(NCCOC(=O)CCC)c([N+](=O)[O-])c2nonc12	-2.3%	-4.4%	?	0.0%	-6.3%
Cc1cc2[nH]c3ccccc3c2c(C)n1	?	?	-98.0*	-26.5%	-5.9%
SMILES	Marburg entry inh	HCV inh	HCMV inh	FMDV antiviral	Lassa entry inh
CC1CCN(c2c(NCc3ccc(C(=O)N4CCc5ccccc54)cc3)c(=O)c2=O)CC1	3.7%	3.6%	-84.2*	17.3%	nt
CC1(C(=O)Nc2cccc(Oc3ccccc3)c2)Cc2c(-c3ccc4c(c3)OCO4)ccnc2O1 (centres undefined)	nt	nt	-67.1*	-6.9%	nt
O=C(Nc1ccc2c(c1)CCCN2C(=O)c1ccccc1)c1ccccc1Br	nt	?	-70.2*	?	nt
O=C(O)COc1ccccc1C(Nc1cccnc1)c1cc(Cl)c2cccnc2c1O (centres undefined)	16.6%[46.1 µM]	2.1%	nt	-5.8%	26.6%[46.1 µM]
COc1ccc2c(C)cc(=O)oc2c1	nt	-29.6%	-101.9*	-22.2%	nt
CCc1ccc(-c2nc(CN3CCCC(C(=O)NCCc4ccc(OC)c(OC)c4)C3)c(C)o2)cc1 (centres undefined)	?	8.91µM*	-92.3*	22.4µM*	?
O=C(CN1c2ccccc2Sc2ccccc21)N/N=C/c1ccccc1	?	?	-26.6	-20.9%	?
